# Measured values as given in PubChem BioAssay AID463173 (ICCB-Longwood Screening Facility, Harvard Medical School, 2010).
# Among all 52,000 compounds or so, about 4,300 (8.3%) were called active. For the sample, actives were picked, then their nearest neighbours and some compounds at random. Values without a mark were called inactive. Rule as the data show it: active = survival mostly below about 52% (no sharp cut-off); inactive = mostly above about 56%.
# System: DeltatarO mutant
# Experiment: growth inhibition of S. aureus wild type versus tarO mutant, primary screen, teichoic acid synthesis inhibitors, RN4220, OD600 (AID 463173)
# Details: OD600, 18 h, hits give low values, screened at 18.75 µg/mL (by protocol)
row,Structure (SMILES),survival
1,CCOc1ccc(-c2nnc(SCC(=O)Oc3ccccc3)o2)cc1,71%
2,COCCNC(=O)CCCn1c(SCc2ccccc2Cl)nc2c(sc3ccccc32)c1=O,129%
3,CCC(=O)N1CCc2cc(Br)cc(S(=O)(=O)N3CCCC(C(=O)Nc4ccc(OC)cc4OC)C3)c21 (stereo unspecified),65%
4,COc1ccc(OC)c(CNC(=O)Cn2ncc3c([nH]c4ccc(C)cc43)c2=O)c1,92%
5,CCCCOc1ccc(C(=O)Nc2ccc3c(c2)CCCN3C(=O)c2cccs2)cc1,83%
6,Cc1ccc(S(=O)(=O)c2nc(-c3ccccc3Cl)oc2N2CCCCCC2)cc1,25% (active)
7,COc1ccc(N2CCN(C(=O)CCc3c(C)nc4cc(-c5ccc(Cl)cc5)nn4c3C)CC2)cc1,116%
8,Cc1ccc(C(=O)O)cc1-n1c(C)ccc1-c1ccccc1,59%
9,Cc1cccc2c(=O)cc(CSc3ccccc3NC(=O)c3cccc(Br)c3)[nH]c12,86%
10,CCOc1ccc2oc(=O)cc(CN3CCN(c4ccc(Cl)cc4)CC3)c2c1,97%
11,Cn1c(=O)c2cc(C(=O)NCCCN3CCN(c4ccc(F)cc4)CC3)sc2c2ccccc21,70%
12,O=C(O)CCC(=O)NCc1ccccn1,82%
13,COc1cccc(NC(=O)c2ccc(CNS(=O)(=O)c3ccc4c(c3)C(C)(C)C(=O)N4C)cc2)c1,51%
14,Cc1ccc(Cn2c(=O)n(CCCCC(=O)NCCc3ccc(Cl)cc3)c(=O)c3ccccc32)cc1,96%
15,Cc1ccc(N2C(=O)SC(Nc3ccccc3)C2=O)cc1 (stereo unspecified),83%
16,COc1cc(CN(C(=O)COc2ccc(C)c(C)c2)c2ccccn2)cc(OC)c1OC,71%
17,COc1ccc(NC(=O)c2ccco2)cc1NC(=O)c1cccc(F)c1,89%
18,Cc1cc(C)cc(NC(=O)c2cccc(C(=O)Nc3cc(C)cc(C)c3)c2)c1,129%
19,Cc1ccc(Nc2c(-c3ccc(Br)o3)nc3ccccn23)cc1,112%
20,Cc1cccc(N2CCN(C(=O)CCS(=O)(=O)c3ccc4c(c3)CC(=O)N4C)CC2C)c1 (stereo unspecified),-2% (active)
21,CCOC(=O)N1c2ccccc2Sc2ccccc21,98%
22,Cc1ccc2c(c1)sc1nc(=O)n(-c3ccc(Cl)c(Cl)c3)c(=O)n12,-6% (active)
23,COc1ccc(S(=O)(=O)N2CCC(c3nnnn3-c3ccccc3)CC2)cc1OC,80%

row,Structure (SMILES),survival
1,CC(=O)Nc1c(C)nn(-c2ccccc2)c1N1CCC(C(=O)NCc2ccc(Cl)cc2)CC1,72%
2,CC1CCc2nc3ncn(Cc4ccccc4C#N)c(=O)c3cc2C1 (stereo unspecified),81%
3,COc1c(C)cc(Br)cc1C(=O)Nc1ccc(-c2nc3ncccc3o2)cc1,50%
4,CC(=O)c1cccc(NC(=O)CSc2nnc3ccc(-c4ccc(Br)cc4)nn23)c1,75%
5,CCC1(C)Cc2c(sc3nc(SC)n(-c4ccc(C)cc4)c(=O)c23)CO1 (stereo unspecified),33% (active)
6,COc1cccc(COC(=O)c2nn(-c3ccccc3)nc2N)c1,15% (active)
7,CCc1ccc(OC(C)C(=O)Nc2c(C(=O)c3ccccc3)oc3ccccc23)cc1 (stereo unspecified),38%
8,COc1ccc2cc3cc(C(=O)Nc4ccccc4C)oc3nc2c1,116%
9,CC1Cc2cc(S(=O)(=O)CCC(=O)NCc3ccccc3Cl)ccc2N1C(=O)C1CC1 (stereo unspecified),89%
10,Cc1ccc(-c2nnc(Nc3cccc(Cl)c3)c3ccccc23)cc1S(=O)(=O)N1CCCCC1,65%
11,Cc1c(Cl)cccc1-n1c(SCC(=O)NCc2ccccc2)nc2n[nH]c(C)c2c1=N,126%
12,COc1ccc(NC(=O)CCNS(=O)(=O)c2cccc3nonc23)cc1,50% (active)
13,COc1ccc(CNC(=O)c2cc3ccccn3n2)c(OC)c1,71%
14,CC1=C(C(=O)N(C)C)C(c2ccccc2Cl)NC(=O)N1 (stereo unspecified),76%
15,CC(C)c1ccc(NC2=NCC(=O)N2Cc2ccccc2)cc1,87%
16,CSc1nnc2n(-c3cccc(C)c3)c(=O)c3c4c(sc3n12)CCCC4,66%
17,CC1CCN(S(=O)(=O)c2nnc(NC(=O)c3cccc(F)c3)s2)CC1,31% (active)
18,CCc1ccccc1NC(=O)NC(CC)Cn1nnc2ccccc2c1=O (stereo unspecified),61%
19,COc1ccc(C)cc1NC(c1nnc(-c2ccccc2)o1)c1ccc(F)cc1Cl (stereo unspecified),-3% (active)
20,COc1cccc(OCCSc2nc3ccccc3n2CC(=O)N2CCOCC2)c1,44% (active)
21,O=C(CN1C(=O)COc2ccc(S(=O)(=O)N3CCCCC3)cc21)NCCc1ccc(Cl)cc1,73%
22,COc1cccc(C(=O)Nc2ccc3nc(SCC(=O)N4CCOCC4)sc3c2)c1,65%
23,CCOC(=O)COc1ccc(F)cc1C(=O)c1ccn2nc(-c3ccc(C)cc3)cc2n1,80%

row,Structure (SMILES),survival
1,Cc1ccccc1Nc1c(-c2ccccc2)nc2cccc(C)n12,98%
2,CN(C)c1ccc(NC(=O)CC(NCc2cccnc2)C(=O)O)cc1 (stereo unspecified),76%
3,COCCCNC(=O)CSc1nc2cc(OC)c(OC)cc2c2nc(-c3ccccc3)nn12,78%
4,O=C(Cn1ncc2c3ccccc3n(Cc3cccc(Cl)c3)c2c1=O)Nc1ccc(F)cc1F,103%
5,Cc1ccc(Cn2c(CCNC(=O)c3cccc(C)c3)nc3ccccc32)cc1,60%
6,Cc1noc(/C=C/N(C)C)c1S(=O)(=O)N1CCCC(C(=O)Nc2cccc(F)c2)C1 (stereo unspecified),90%
7,CCOC(=O)c1c(C)[nH]c(C)c1S(=O)(=O)N1CCC(C(=O)NCc2ccc(C)cc2)CC1,72%
8,O=C(NCc1ccccc1)C(=O)NCC(c1cccnc1)N1CCN(c2ccccc2)CC1 (stereo unspecified),45% (active)
9,Cc1ccc(NC(=O)Cc2csc(C)n2)c(C)c1,40% (active)
10,CC(=O)c1ccc(NC(=O)c2cn(-c3ccccc3)nc2-c2ccc(Br)cc2)cc1,75%
11,CC(C)c1ccc2oc(-c3cccc(NC(=O)c4ccc5c(c4)OCCO5)c3)nc2c1,28% (active)
12,CCOC(=O)c1ccc(NC(=O)c2csc3c2CCCCC3)cc1,39% (active)
13,O=C(c1cc2ccccc2oc1=O)N1CCN(c2ccc(Cl)cc2)CC1,66%
14,O=C(NCc1ccc(F)cc1)C(=O)NCC(c1ccco1)S(=O)(=O)c1cccs1 (stereo unspecified),8% (active)
15,COc1ccc(C(=O)c2cn(Cc3ccc(F)cc3)c3c(F)cc(F)cc3c2=O)cc1,103%
16,O=C(COc1ccc([N+](=O)[O-])cc1)N1CCC(c2nc3ccccc3s2)CC1,82%
17,CCn1c(NCc2ccc(OC)c(OC)c2)nc2ccccc21,116%
18,CN(Cc1ccccc1)C(=O)CSc1nnc(-c2cccc(Cl)c2)o1,85%
19,CCC(C)S(=O)(=O)c1oc(-c2cccs2)nc1S(=O)(=O)c1ccccc1 (stereo unspecified),53%
20,Cc1ccc(CN2CCCn3nc(C(=O)NCc4ccc(N(C)C)cc4)cc3C2=O)cc1,80%
21,Cc1cc(Cl)ccc1OCC(=O)N(Cc1ccc(N(C)C)cc1)C1CCS(=O)(=O)C1 (stereo unspecified),39% (active)
22,O=C(O)C1CSC2c3ccccc3C(=O)N12 (stereo unspecified),103%
23,CCc1ccccc1NC(=O)N1CC(CC)Oc2ccc(Cl)cc21 (stereo unspecified),44%

row,Structure (SMILES),survival
1,COc1ccc(N2CCN(C(=O)c3noc4c3CCCCC4)CC2)cc1,72%
2,Cc1ccc(C(=O)Nc2cc(-c3nc4ncccc4o3)ccc2C)c(C)c1,98%
3,COc1ccccc1N1CCN(S(=O)(=O)CCNC(=O)c2cc(=O)c3ccccc3o2)CC1,87%
4,O=C(CSc1nc(-c2ccccc2)nc2c1CCCC2)c1ccc(F)cc1,83%
5,CCc1ccc(S(=O)(=O)Nc2ccc3oc(C)c(C(=O)OCCOC)c3c2)cc1,32% (active)
6,COc1ccc(NC(=O)CCCSc2nc(-c3ccco3)cc(C(F)(F)F)n2)cc1OC,45%
7,Cc1ccc2nc(SCc3nc(-c4ccc(Cl)cc4)no3)[nH]c2c1,28% (active)
8,O=C(Cn1c(-c2ccccc2)noc1=O)Nc1cccc(Cl)c1Cl,98%
9,CN1CCN(Cn2c(O)c(N=NC(=O)c3ccc(Br)cc3)c3cc(Br)ccc32)CC1,87%
10,CC(CNC(=O)CCCn1c(=O)c2cccn2c2ccccc21)c1ccccc1 (stereo unspecified),47%
11,CC(=NCCCn1ccnc1)c1c(C(F)(F)F)[nH]n(-c2nc3ccccc3s2)c1=O,120%
12,C=Cc1ccc(Cn2c(C(=O)O)c(CNCc3ccccc3)c3ccc(C)cc32)cc1,120%
13,CCOC(=O)c1cccc(NS(=O)(=O)c2cc(-c3cnc(C4CC4)o3)ccc2C)c1,90%
14,CCc1ccc(-n2c(=O)c3c4c(sc3n(Cc3ccc(C)cc3)c2=O)CCC4)cc1,132%
15,Cc1ccc(-c2cc(C(F)(F)F)n3nc(-c4ccc(Cl)cc4)cc3n2)cc1,51%
16,O=S(=O)(Nc1ccc(Br)cc1F)c1ccc2nc(-c3ccccc3)[nH]c2c1,72%
17,COc1cccc(CCNC(=O)c2c(O)nc3cc(C)ccn3c2=O)c1,82%
18,CCCCn1c(NCc2ccc(N(C)C)cc2)nc2ccccc21,52%
19,O=c1c2cccnc2n(Cc2ccccc2F)c(=O)n1Cc1ccccc1Cl,62%
20,COc1cccc2[nH]c(C(=O)NCc3ccc4c(c3)CCN4C(=O)c3ccc(F)cc3)cc12,84%
21,Cc1cccc(CC2C(=O)Nc3ccccc32)c1 (stereo unspecified),87%
22,O=C(CCn1cnnn1)Nc1cc(C(F)(F)F)cc(C(F)(F)F)c1,69% (active)
